Measurements taken from PubChem BioAssay.
Active and inactive are the calls of the source. Unless noted, how the calls were made is not given here.

Assays:
[1] = liver-stage malaria parasite load reduction – cell-based, known kinase inhibitor set, luminescence, hepatoma host viability (AID 624392); details: Plasmodium liver stage in hepatoma cells, luciferase luminescence, concentration not given here; liver cell % of control: measured here: host liver cell viability; parasite % of control: stronger effect = lower value;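 further: infected cells incubated roughly two days before readout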
[2] = altered dexamethasone sensitivity, NF-kB reporter, cell-based, luciferase, IL-1B stimulus (AID 624486); details: IL-1B + dexamethasone, luminescence; percent of negative control (+Dex): actives lie on both sides, concentration not given here; z-score: measured here: IL-1B alone, no Dex;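 on percent of negative control (+Dex): 100% = mean signal of vehicle control wells on the plate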
[3] = C. elegans survival during P. aeruginosa infection – whole organism (AID 651566);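 further: tested at 14 µM; sign flipped so higher z means a lower ratio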; details: C. elegans killed by P. aeruginosa, survival ratio
[4] = pro-inflammatory signaling induction in mouse macrophages – cell-based, murine, luminescence (AID 652131); details: murine macrophage pro-inflammatory reporter, stronger effect = higher value
[5] = molecular target: Cellular tumor antigen p53 (Homo sapiens) (UniProt P04637); assay: GFP-p53 level modulators in HPV16+ cells – imaging, known kinase inhibitor set, EGFP/DsRed ratio (AID 1053116); details: GFP-p53 stability, stronger effect = higher value; EGFP object count: measured here: GFP-p53 positive objects count;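 further: cells exposed to compounds for 24 h at 37 °C before reading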
[6] = inducers of IRF3 signaling, differentiated THP-1 – cell-based, PMA-stimulated THP-1, luminescence (AID 1053176); details: PMA-differentiated THP-1, IRF3 reporter luminescence; stronger effect = higher value
[7] = MELAS cybrid and Rieske KO viability enhancers – cell-based, MELAS cybrids, Rieske KO mouse fibroblasts, CellTiter-Glo, primary screen (AID 1508586;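 active means mean z-score across replicates of 1.96 or higher in either the MELAS or the Rieske mutant cell line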;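 further: z relative to plate mean and SD of compound and empty wells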); details: low glucose
[8] = MELAS cybrid survival, CellTiter-Glo 48 h, stronger effect = higher value
[9] = Rieske KO mouse fibroblast survival, CellTiter-Glo 72 h

Chain of Cellular tumor antigen p53 (Homo sapiens) (P04637 whole entry, looked up): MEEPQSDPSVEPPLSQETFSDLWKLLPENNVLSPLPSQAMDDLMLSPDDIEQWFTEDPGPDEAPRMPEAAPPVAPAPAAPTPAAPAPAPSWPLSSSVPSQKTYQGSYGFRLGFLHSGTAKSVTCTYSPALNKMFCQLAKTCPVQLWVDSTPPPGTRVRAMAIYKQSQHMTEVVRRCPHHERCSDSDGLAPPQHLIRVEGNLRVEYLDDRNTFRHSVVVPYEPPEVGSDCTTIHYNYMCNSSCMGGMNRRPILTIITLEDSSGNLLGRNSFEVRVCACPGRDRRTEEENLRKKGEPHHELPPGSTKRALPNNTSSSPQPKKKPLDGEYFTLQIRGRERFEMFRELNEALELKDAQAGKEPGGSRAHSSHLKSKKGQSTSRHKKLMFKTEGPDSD

Row | Structure (SMILES) | liver cell % of control [1] [%] | parasite % of control [1] | percent of negative control (+Dex) [2] | z-score [2] | z-score [3] | z-score [4] | EGFP object count [5] | EGFP/DsRed ratio [5] | fraction signal [6] | z-score [7, 8] | z-score [7, 9]
1 | COc1cccc(-n2ncc3c(N/N=C/c4ccc(C)cc4)ncnc32)c1 | 114 | 130% (inactive) | 105% (inactive) | 0.92 | -0.225 (inactive) | -0.468 (inactive) | 9.5 | 0.811 (inactive) | 0.0005 (inactive) | -0.521 (inactive) | 0.152
2 | CS(=O)(=O)CCNCc1ccc(-c2ccc3ncnc(Nc4ccc(OCc5ccccc5)c(C(F)(F)F)c4)c3c2)o1 | 107 | 128% (inactive) | 91.5% (inactive) | -0.11 | -1.4 (inactive) | 0.401 (inactive) | 6 | 0.123 (inactive) | -0.0055 (inactive) | 0.000746 (inactive) | -0.326
3 | Nc1ncc(-c2cccc(S(N)(=O)=O)c2)c2scc(-c3ccc(F)c(Cl)c3)c12 | 86.2 | 63% (inactive) | 101% (inactive) | -0.045 | 0.425 (inactive) | 0.178 (inactive) | 7 | 0.225 (inactive) | -0.008 (inactive) | -0.767 (inactive) | -0.224
4 | Fc1ccc(-c2nn3ccccc3c2-c2ccncc2)cc1 | 99.4 | 91.2% (inactive) | 90% (inactive) | 0.26 | -0.5 (inactive) | -0.011 (inactive) | 4.5 | 0.0996 (inactive) | 0.0045 (inactive) | 0.183 (inactive) | -0.338
5 | CCCN1CCCC(c2ccc(Nc3nc(Nc4cc(F)ccc4C(N)=O)c4cc[nH]c4n3)c(OC)c2)C1 (centres undefined) | 71 | 101% (inactive) | 73.5% (inactive) | -2.44 | 1.62 (inactive) | -0.56 (inactive) | 50.5 | 0.576 (inactive) | -0.003 (inactive) | -0.991 | 4.23
6 | CCN(CC)Cc1ccc(Nc2nccc(-c3cnn4ncccc34)n2)cc1 | 52.3 | 12.5% (active) | 3% (active) | -9.2 | -0.59 (inactive) | -2.04 (inactive) | 3 | 0.0517 (inactive) | 0.0075 (inactive) | 0.539 (inactive) | 1.65
7 | CN(C)CCOc1ccc(-c2cc(-c3ccc4c(c3)CC/C4=N/O)c(-c3ccncc3)o2)cc1 | 77.4 | 441% (inactive) | 130% (inactive) | 0.59 | 0.205 (inactive) | -0.386 (inactive) | 48 | 1.74 (active) | 0.045 (inactive) | 0.463 (inactive) | -0.429
8 | CN1CCN(C(=O)c2ccc(NC(=O)Nc3ccc(N(C)c4ccnc(Nc5ccc(CS(C)(=O)=O)cc5)n4)cc3)cc2)CC1 | 86.4 | 77.1% (inactive) | 85.5% (inactive) | -0.585 | 0.175 (inactive) | 4.5 (inactive) | 2 | 0.13 (inactive) | -0.0115 (inactive) | 0.142 (inactive) | 0.134
9 | O=C1Nc2ccc(-c3cccnc3)cc2/C1=C\c1cc(Br)c(O)c(Br)c1 | 174 | 13.3% (inactive) | 102% (inactive) | -0.125 | 0.98 (inactive) | 0.575 (inactive) | 1.5 | 0.0182 (inactive) | -0.0065 (inactive) | -0.192 (inactive) | -0.185
10 | CCS(=O)(=O)c1ccc(OC)c(Nc2ncc(-c3ccccc3Cl)o2)c1 | 160 | 36.8% (inactive) | 74.5% (inactive) | -0.91 | -0.335 (inactive) | -0.503 (inactive) | 4.5 | 0.0626 (inactive) | 0.0065 (inactive) | 1.39 (inactive) | -0.145
11 | COc1ccc2ncn(-c3cc(O[C@H](C)c4ccccc4C(F)(F)F)c(C(N)=O)s3)c2c1 | 75.6 | 88.3% (inactive) | 75% (inactive) | -2.76 | 0.355 (inactive) | -1.54 (inactive) | 7.5 | 0.176 (inactive) | 0.0035 (inactive) | -0.00963 (inactive) | 0.29
12 | NS(=O)(=O)c1ccc(NC2CC(c3cccc(O)c3)NN2)cc1 (centres undefined) | 92.2 | 101% (inactive) | 81.5% (inactive) | -0.55 | -1.21 (inactive) | 1.01 (inactive) | 5.5 | 0.108 (inactive) | -0.0035 (inactive) | 1.31 (inactive) | -0.281
13 | CNC(=O)c1sc(-n2cnc3cc(OC)c(OC)cc32)cc1OCc1ccccc1C(F)(F)F | 124 | 77.7% (inactive) | 68.5% (inactive) | -0.645 | -0.51 (inactive) | -0.587 (inactive) | 5.5 | 0.105 (inactive) | -0.005 (inactive) | -0.801 (inactive) | -0.0583
14 | COC(=O)c1ccc2c(c1)/C(=C\c1cc(Br)c(O)c(Br)c1)C(=O)N2 | 150 | 12.2% (active) | 110% (inactive) | 0.355 | -0.645 (inactive) | -0.838 (inactive) | 1 | 0.00779 (inactive) | -0.012 (inactive) | -0.186 (inactive) | -0.227
